A short description of experiment [1]: ATG_PXRE_CIS: Attagene CIS-FACTORIAL HepG2 Assay for human Pregnane X Receptor Element (PXRE) (AID 2282957). As to conditions: HepG2 Attagene CIS-FACTORIAL PXRE reporter, mRNA; actives raise or lower the signal. In outline:
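Transfect HepG2 with MRTUs (cis promoter elements); dose chemical, incubate 24 h; isolate RNA, RT with oligo(dT), PCR, 6-FAM label, HpaI cut, CE. Gain/loss fit vs DMSO.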

Experiment [2] in a line: ATG_PPRE_CIS: Attagene CIS-FACTORIAL HepG2 Assay for human Peroxisome Proliferator-activated Response Element (PPRE) (AID 2282958). Conditions: HepG2 PPRE cis-element reporter, Attagene transcription factor profiling; actives raise or lower the signal. Put shortly: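 HepG2, transient MRTU transfection (cis promoter elements, endogenous TFs). 24 h dosing. RNA → oligo(dT) RT → PCR → 6-FAM primer extension → HpaI digest → CE. Bidirectional fit vs DMSO.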

Experiment [3] in a line: ATG_RORE_CIS: Attagene CIS-FACTORIAL HepG2 Assay for human RAR-related Orphan Receptor Element (RORE) (AID 2282959). As to conditions: HepG2 Attagene cis-factorial RORE reporter, mRNA; actives raise or lower the signal. Put shortly: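 Transient MRTU transfection of human HepG2 liver cells (FuGene 6); 24 h compound exposure; TriZol RNA, oligo(dT) RT, PCR, FAM labeling, HpaI cut, CE fragment analysis. DMSO = negative control/baseline.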

The nature of experiment [4]: ATG_Sox_CIS: Attagene CIS-FACTORIAL HepG2 Assay for human SRY-box transcription factor (SOX) (AID 2282960). As to conditions: HepG2 Attagene cis-factorial SOX reporter, mRNA; actives raise or lower the signal. In outline: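 Endogenous factor activity in human liver HepG2 cells carrying transfected cis-regulated reporter units. RNA taken 24 h post-dose, reverse-transcribed, PCR-amplified and sized by capillary electrophoresis. Gain or loss of signal fitted relative to DMSO.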

Experiment [5] has as its target Transcription factor Sp1 (Homo sapiens) (UniProt P08047). In words: ATG_Sp1_CIS: Attagene CIS-FACTORIAL HepG2 Assay for human Specificity Protein 1 (Sp1) (AID 2282961). Conditions: HepG2 Sp1 cis-reporter transcription, actives raise or lower the signal. Put shortly: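 Transient MRTU-transfected HepG2, 24 h compound exposure. Total RNA → oligo(dT) RT → PCR of reporter → 6-FAM primer extension → HpaI digest → CE. Endpoint fitted both directions vs DMSO.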

The nature of experiment [6]: ATG_SREBP_CIS: Attagene CIS-FACTORIAL HepG2 Assay for human Sterol Regulatory Element Binding (SREBP) (AID 2282962). Conditions: HepG2 Attagene cis-factorial SREBP reporter, mRNA; actives raise or lower the signal. Put shortly:
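HepG2 cells transiently transfected with multiplexed cis-element reporter units report endogenous transcription factor activity. After 24 h of chemical exposure, reporter mRNA was quantified by RT-PCR, 6-FAM labelling, HpaI digestion and capillary electrophoresis; bidirectional fits used DMSO as baseline.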

Experiment [7] has as its target Signal transducer and activator of transcription 3 (Homo sapiens) (UniProt P40763). As to the kind of experiment: ATG_STAT3_CIS: Attagene CIS-FACTORIAL HepG2 Assay for human Signal Transducer and Activator of Transcription 3 (STAT3) (AID 2282963). Conditions: HepG2, Attagene cis-factorial STAT3 reporter transcription; actives raise or lower the signal. In outline:
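After a 24 h compound incubation, total RNA from MRTU-transfected HepG2 cells was converted to cDNA and reporter sequences PCR-amplified, labelled and profiled by capillary electrophoresis. Gain and loss of signal were referenced to DMSO.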

Experiment [8] can be described thus: ATG_TA_CIS: Attagene CIS-FACTORIAL HepG2 Assay for human TA Basal Promoter (AID 2282964). As to conditions: HepG2 Attagene CIS-factorial TA basal promoter reporter; actives raise or lower the signal. In outline:
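Multiplexed mRNA reporter assay, HepG2, 24 h. Reporter cDNA amplified, 6-FAM primer-extended, HpaI-cut, CE-sized; DMSO = negative control and baseline.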

A short description of experiment [9]: ATG_TAL_CIS: Attagene CIS-FACTORIAL HepG2 Assay for human TAL Basal Promoter (AID 2282966).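 Further: background control endpoint measuring basal TAL promoter reporter mRNA not a specific factor.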 Conditions: HepG2 Attagene cis-factorial TAL promoter reporter; actives raise or lower the signal. Put shortly: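 Fluorescence of labelled reporter cDNA fragments, resolved by capillary electrophoresis, gave the readout. Human HepG2 liver cells carried transiently transfected cis-element reporter units and were treated for 24 hours; activity was fitted bidirectionally against DMSO.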

Experiment [10] is described as follows: ATG_TCF_b_cat_CIS: Attagene CIS-FACTORIAL HepG2 Assay for human T-Cell-Factor with beta-catenin (TCF/b-cat) (AID 2282965). Conditions: HepG2 TCF/beta-catenin cis-reporter transcription, actives raise or lower the signal. Put shortly: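 Endogenous transcription factor activity is captured through cis-promoter reporter constructs transiently introduced into human HepG2 liver cells. Induced reporter mRNA is measured after 24 h and fitted bidirectionally relative to DMSO.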

In general, AC50 refers to the concentration at which the activity in the assay is half-maximal.

The structures appear in SMILES notation. “And” between values parts separate entries of the source, which are not always exact repeats. Equal entries are not always repeated. The source holds several records for some structures; these can differ, active in one and inactive in another. The source made the active and inactive calls. How the source made its calls: active means hit-call score of the fitted dose curve at least 0.9, where 1 is the maximum; inactive means score below 0.9.

Chain of Transcription factor Sp1 (Homo sapiens) (P08047 whole entry, looked up): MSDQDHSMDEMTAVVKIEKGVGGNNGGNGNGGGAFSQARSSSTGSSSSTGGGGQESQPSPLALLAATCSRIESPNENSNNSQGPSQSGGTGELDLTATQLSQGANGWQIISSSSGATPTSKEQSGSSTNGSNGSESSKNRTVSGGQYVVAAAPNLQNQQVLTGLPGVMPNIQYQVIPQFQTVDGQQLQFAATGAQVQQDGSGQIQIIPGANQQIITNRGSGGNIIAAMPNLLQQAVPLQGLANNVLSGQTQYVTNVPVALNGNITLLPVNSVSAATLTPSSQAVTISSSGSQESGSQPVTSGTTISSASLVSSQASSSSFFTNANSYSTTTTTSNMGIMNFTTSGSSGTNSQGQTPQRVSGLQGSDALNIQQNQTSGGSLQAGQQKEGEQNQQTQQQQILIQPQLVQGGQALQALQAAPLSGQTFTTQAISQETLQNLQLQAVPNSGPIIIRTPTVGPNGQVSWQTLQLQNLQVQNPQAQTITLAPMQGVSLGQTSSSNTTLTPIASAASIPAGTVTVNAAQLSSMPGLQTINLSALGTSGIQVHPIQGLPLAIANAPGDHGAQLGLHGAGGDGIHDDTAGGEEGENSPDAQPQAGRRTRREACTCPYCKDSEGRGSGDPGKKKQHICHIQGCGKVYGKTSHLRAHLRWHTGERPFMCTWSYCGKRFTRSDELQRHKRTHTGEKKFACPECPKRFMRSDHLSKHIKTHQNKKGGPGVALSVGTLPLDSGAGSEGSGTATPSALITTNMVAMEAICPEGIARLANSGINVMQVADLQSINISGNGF
Chain of Signal transducer and activator of transcription 3 (Homo sapiens) (P40763 whole entry, looked up): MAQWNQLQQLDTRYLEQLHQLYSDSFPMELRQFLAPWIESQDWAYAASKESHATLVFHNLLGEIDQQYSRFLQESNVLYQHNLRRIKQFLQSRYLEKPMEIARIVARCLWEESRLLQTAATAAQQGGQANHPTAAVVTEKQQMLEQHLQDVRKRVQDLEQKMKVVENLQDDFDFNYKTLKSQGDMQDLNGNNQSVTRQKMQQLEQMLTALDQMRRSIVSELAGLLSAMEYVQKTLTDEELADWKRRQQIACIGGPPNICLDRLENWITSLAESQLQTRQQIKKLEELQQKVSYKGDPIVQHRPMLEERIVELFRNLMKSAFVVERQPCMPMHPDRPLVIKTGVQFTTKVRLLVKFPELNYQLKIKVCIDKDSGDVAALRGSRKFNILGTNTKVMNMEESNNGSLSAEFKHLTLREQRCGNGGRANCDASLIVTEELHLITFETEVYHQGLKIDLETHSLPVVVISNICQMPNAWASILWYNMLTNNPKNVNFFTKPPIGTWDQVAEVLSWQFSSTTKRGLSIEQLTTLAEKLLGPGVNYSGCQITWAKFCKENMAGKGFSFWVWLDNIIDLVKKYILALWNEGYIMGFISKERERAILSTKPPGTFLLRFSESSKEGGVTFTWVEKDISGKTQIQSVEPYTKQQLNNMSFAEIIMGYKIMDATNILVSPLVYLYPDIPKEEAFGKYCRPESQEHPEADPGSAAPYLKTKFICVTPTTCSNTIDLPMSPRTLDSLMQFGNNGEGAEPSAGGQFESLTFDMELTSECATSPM

Turning to `COC(=O)CCC(=O)OC`, the compound was called inactive in [1], in [2], in [3], in [4], in experiment [5] and in experiment [6]. Further, the result in experiment [7], in experiment [8] and in experiment [9] was inactive.
As to `CC(N)=O`, in experiment [1], the AC50 is 28.9 µM (active). For the same compound, the outcome in experiment [1], in experiment [3], in experiment [4], in [5], in experiment [6] and in experiment [7] was inactive. The result in experiment [8] and in experiment [9] was inactive.
`CCCCCCC(C=O)=Cc1ccccc1`: the AC50 in experiment [1] is 25.2 µM (active) and 15.7 µM (active); in experiment [2] it was 4.87 µM (active) and 6.4 µM (active); in experiment [6], 26.3 µM (active). Further, the result in experiment [3], in experiment [4], in [6], in [7], in experiment [8] and in [10] was inactive. Further, the compound was classed as inactive in experiment [9].
As to `O=[Si]=O`, the compound was classed as inactive in [1], in experiment [2], in [3], in experiment [4], in experiment [5] and in experiment [6]. The result in experiment [7], in [8], in experiment [10] and in [9] was inactive.
For `CCCC(=O)O`, the result in [1], in experiment [2], in experiment [3], in [4], in experiment [6] and in [7] was inactive. In addition, the compound was classed as inactive in [8] and in [9].
Take `C=CCCCCCCCCCCCC`: the compound was classed as inactive in experiment [1], in experiment [2], in [3], in [4], in experiment [5] and in [6]. In addition, the compound was classed as inactive in experiment [7], in [8], in experiment [10] and in experiment [9].
With `CSc1ccc(Oc2ccc(S(N)(=O)=O)cc2CN(C)C)cc1C`, the results for the AC50 in experiment [1], in experiment [6] and in experiment [10] were 9.66 µM (active), 23.4 µM (active) and 55 µM (active), respectively. Also, the call in experiment [2], in experiment [3], in experiment [4], in experiment [5], in [7] and in experiment [8] was inactive. Further, in [9], the result was inactive.
`C/C=C/c1ccc(OC)cc1`: the compound was called inactive in [1], in experiment [2], in experiment [3], in experiment [4], in experiment [5] and in experiment [6]. The outcome in experiment [7], in experiment [8], in [10] and in experiment [9] was inactive.
For the compound `O=C1c2c(O)cccc2Cc2cccc(O)c21`, the compound was classed as inactive in experiment [1], in [2], in experiment [3], in experiment [4], in experiment [5] and in experiment [6]. The outcome in experiment [7], in [8], in [10] and in experiment [9] was inactive.
In the case of `CC(=O)OC1CC(C)OC(C)O1` (stereo unspecified), the compound was called inactive in experiment [1], in experiment [3], in [4], in experiment [5], in [6] and in experiment [7]. The call in [8], in experiment [10] and in experiment [9] was inactive.
In the case of `O=C(NS(=O)(=O)/C=C/c1cccs1)c1ccc(F)cc1Br`, the AC50 in experiment [1] is 13.7 µM (active). Besides, the result in [3], in experiment [4], in experiment [5], in [6], in experiment [7] and in [8] was inactive. Moreover, the call in experiment [9] was inactive.
For `CCCC[C@H]1CN(CC2CCOCC2)C(=O)OC12CCN(C1(C)CCN(C(=O)c3c(C)ncnc3C)CC1)CC2`, the result in experiment [1], in experiment [3], in experiment [4], in experiment [5], in experiment [6] and in experiment [7] was inactive. In addition, the compound was called inactive in experiment [8], in experiment [10] and in experiment [9].
On to `Oc1ccc(O)cc1`, for which the compound was classed as inactive in experiment [1], in experiment [3], in experiment [4], in experiment [6], in experiment [7] and in experiment [8]. For the same compound, the compound was called inactive in experiment [10] and in experiment [9]. In experiment [5], the AC50 is 29.1 µM (active).
Consider `CC(C)NCC(O)c1ccc(O)c(O)c1` (stereo unspecified), for which the AC50 in experiment [1] is 52.4 µM (active). Moreover, the result in experiment [3], in [4], in [5], in experiment [6], in [7] and in experiment [8] was inactive. Also, the compound was classed as inactive in experiment [9].
Turning to `CO[C@@H]1COCC[C@@H]1N[C@@H]1CC[C@@](C(=O)N2CCc3ncc(C(F)(F)F)cc3C2)(C(C)C)C1`, the compound was classed as inactive in experiment [1], in experiment [3], in [4], in experiment [5], in [7] and in [8]. The outcome in experiment [10] and in experiment [9] was inactive. Besides, the AC50 in experiment [6] was 77.7 µM (active).
As for `CC(=O)OCC(COC(C)=O)OC(C)=O`, the compound was classed as inactive in [1], in [3], in experiment [4], in experiment [5], in experiment [6] and in experiment [7]. Further, the compound was called inactive in experiment [8] and in [9].
Regarding `NC(=Nc1ccccc1)Nc1ccccc1`, the compound was called inactive in experiment [1], in [4], in experiment [5], in experiment [6], in [7] and in experiment [8]. In addition, in experiment [9], the outcome was inactive. In addition, the AC50 in [3] is 29.5 µM (active); in [10], 6.54 µM (active).
`Cc1cc(SC2=C(O)C[C@@](CCc3ccc(N)cc3)(C(C)C)OC2=O)c(C(C)(C)C)cc1CO`: the AC50 in experiment [1] is 1.55 µM (active); in experiment [5], 29.1 µM (active). For the same compound, the compound was called inactive in experiment [3], in [4], in experiment [6], in [7], in experiment [8] and in experiment [10]. Besides, the compound was called inactive in experiment [9].
As for `COC(=O)CCCC(=O)OC`, the outcome in experiment [1], in experiment [3], in experiment [4], in experiment [5], in [6] and in experiment [7] was inactive. The outcome in experiment [8] and in experiment [9] was inactive.
Turning to `CN(C)C(=O)NC1(c2ccccc2)CCN(CCC[C@]2(c3ccc(Cl)c(Cl)c3)CCCN(C(=O)c3ccccc3)C2)CC1`, the AC50 in experiment [1] is 0.119 µM (active); in [3], 4.93 µM (active); in [5] it was 4.73 µM (active); in experiment [6] it was 0.762 µM (active); in experiment [7], 4.4 µM (active). The result in experiment [4], in [8], in experiment [10] and in experiment [9] was inactive.

The values above are taken from PubChem BioAssay (EPA / NIEHS).
